Assay results published in ChEMBL document CHEMBL4513216, “Probing the Open Global Health Chemical Diversity Library for Multistage-Active Starting Points for Next-Generation Antimalarials” (ACS Infect Dis, 2020).
Screen size: about 69,000 compounds; about 8,600 (12%) showed an effect of 50% or more. Many of the other results were omitted from the sample, so strong results are more common in it than they were.

The molecules below were run on Plasmodium berghei (assay: Screen against P. berghei liver stage (PbLuc), transformed with Luciferase, at 10uM). Conditions: tested at 10 uM.
Assay type: functional, HepG2

Q: With CC(NC(=O)NC1CCN(Cc2ccncc2)CC1)c1ccc(F)cc1 (stereo unspecified) as the molecule, how does the INHIBITION read?
A: The INHIBITION was 75.7%.

Q: Cc1cc(C(=O)N2CCO[C@H]3[C@H](Oc4ccccn4)CC[C@@H]32)c(C)[nH]1 was tested. Which INHIBITION did it give?
A: The INHIBITION was 32.1%.

Q: For O=C(c1ncccn1)N1CCC[C@]2(C[C@@H](OCC3CC3)CO2)C1, which INHIBITION is on record?
A: Its INHIBITION is 34.6%.

Q: How did the INHIBITION turn out when COC(=O)C(CNC(=O)Nc1nncs1)Cc1ccc(F)cc1 (stereo unspecified) was run?
A: Its INHIBITION is 37.6%.

Q: With Cc1cccc2c(CCNS(=O)(=O)C3CCOC3)c[nH]c12 (stereo unspecified) as the molecule, how does the INHIBITION read?
A: Its INHIBITION is 39.2%.

Q: With Cc1cc(CN2CCN(CC(O)c3ccc4c(c3)OCO4)CC2)no1 (stereo unspecified) as the molecule, how does the INHIBITION read?
A: Its INHIBITION is -1.14%.

Q: CNCc1cn(C2CCN(CCC(C)c3ccccc3)CC2)nn1 (stereo unspecified) was tested. Which INHIBITION did it give?
A: Its INHIBITION is 3.06%.

Q: With Cc1ccccc1CC1(C(=O)O)CCCN(c2ncnc3[nH]ccc23)C1 (stereo unspecified) as the molecule, how does the INHIBITION read?
A: Its INHIBITION is 25.5%.

Q: How did the INHIBITION turn out when COC(=O)[C@H](CC(C)C)NC(=O)c1snnc1-c1ccc(OC)cc1 was run?
A: Its INHIBITION is 24.1%.

Q: With CS(=O)(=O)NCCN1CCCC1c1ccc(Cl)cc1 (stereo unspecified) as the molecule, how does the INHIBITION read?
A: Its INHIBITION is 50.3%.

Q: How did the INHIBITION turn out when O=C1NCc2ccccc2CC12CCN(Cc1c(F)cccc1Cl)C2 (stereo unspecified) was run?
A: Its INHIBITION is -9.73%.

Q: CCCS(=O)(=O)N1CCC2(CC1)CN(c1ccccn1)CCO2 was tested. Which INHIBITION did it give?
A: The INHIBITION was 0%.

Q: With COCCNC(=O)C[C@@H]1COC[C@H]2CN(Cc3cccnc3)C[C@@H]12 as the molecule, how does the INHIBITION read?
A: The INHIBITION was 40.5%.

Q: Which INHIBITION does the source give for Cc1ccc(C(=O)N2Cc3c(CN4CCCCC4)nn(C)c3C2)o1 here?
A: Its INHIBITION is 28.4%.

Q: How did the INHIBITION turn out when Cc1nc2sccn2c1CNC1(c2ccccc2F)CCCC1 was run?
A: The INHIBITION was 52.4%.

Q: How did the INHIBITION turn out when CC(C)c1noc(CN2CCN(CCO)CC2)n1 was run?
A: The INHIBITION was -10.875%.

Q: For c1cc(CN2CCC[C@@H](Cn3nnc(-c4cnccn4)n3)C2)ccn1, which INHIBITION is on record?
A: The INHIBITION was 18.285%.

Q: With Cc1occc1C(=O)Nc1cccc(C(=O)OCC2CCCN2)c1 (stereo unspecified) as the molecule, how does the INHIBITION read?
A: The INHIBITION was -24.7%.

Q: CO[C@H]1CN(C(=O)c2cccnc2)[C@@H]2CCCO[C@H]12 was tested. Which INHIBITION did it give?
A: The INHIBITION was -14.7%.

Q: How did the INHIBITION turn out when Cc1ccc(C(=O)N2C[C@@H](OCC3CCOCC3)[C@H]3OCCC[C@H]32)o1 was run?
A: The INHIBITION was 41.5%.

Q: Which INHIBITION does the source give for COc1ccc2c(c1)C1(CCN(Cc3cccnc3)CC1)N(C)CC2 here?
A: The INHIBITION was -27.4%.

Q: With COc1cccc(CNCc2ccnc(N3CCOCC3)c2)c1OC as the molecule, how does the INHIBITION read?
A: Its INHIBITION is 50.5%.

Q: With CC(=O)Nc1ccc(-c2cn(CCn3c(C)cc(C)nc3=O)nn2)cc1 as the molecule, how does the INHIBITION read?
A: Its INHIBITION is -31.1%.

Q: How did the INHIBITION turn out when CC(C)N1CCC(C(=O)N(C)CC(=O)c2ccc(O)cc2)CC1 was run?
A: The INHIBITION was 23.6%.

Q: COc1ccc(Oc2nccc3occc23)cc1CN1CCCC1 was tested. Which INHIBITION did it give?
A: The INHIBITION was -4.23%.

Q: Which INHIBITION does the source give for Cc1cnc2c(c1NCc1cccs1)c(=O)n(C)c(=O)n2C here?
A: The INHIBITION was 54.1%.

Q: CC(C)c1ccccc1OCCNC(=O)N1CCC(CC(N)=O)CC1 was tested. Which INHIBITION did it give?
A: The INHIBITION was 5.76%.

Q: For CN1CC2(CCN(C(=O)Cn3ncc4ccccc4c3=O)CC2)OC1=O, which INHIBITION is on record?
A: Its INHIBITION is 36.3%.

Q: O=C1C[C@H]2[C@@H](CCN2C(=O)Cc2cccs2)N1Cc1ccncc1 was tested. Which INHIBITION did it give?
A: Its INHIBITION is 37.1%.

Q: Which INHIBITION does the source give for COC(=O)CCC(=O)N1CCc2nc(C(=O)N3CCCCC3)sc2CC1 here?
A: Its INHIBITION is 57.1%.

Q: Cc1nc(-c2cccnc2)ncc1C(=O)N1CCC(c2ncc[nH]2)CC1 was tested. Which INHIBITION did it give?
A: Its INHIBITION is 21.6%.

Q: Which INHIBITION does the source give for CCc1ncc(C(=O)N(C)CCc2nc3cc(OC)ccc3[nH]2)cn1 here?
A: Its INHIBITION is 59.1%.

Q: With O=C(c1ccc(-n2cccc2)c(F)c1)N1CCCN2CCCC2C1 (stereo unspecified) as the molecule, how does the INHIBITION read?
A: Its INHIBITION is -33.9%.

Q: CN(C(=O)Cc1coc(-c2ccccc2)n1)C1(C#N)CCC1 was tested. Which INHIBITION did it give?
A: The INHIBITION was 78.3%.

Q: For N#Cc1cc2c(nc1SCc1cc(O)nc(O)n1)CCCC2, which INHIBITION is on record?
A: Its INHIBITION is 32.3%.

Q: Cn1ccnc1SCCNc1nccc(C(F)(F)F)n1 was tested. Which INHIBITION did it give?
A: Its INHIBITION is -1.16%.

Q: With Cc1cccc(-c2nccn2-c2cccc(CC(=O)O)c2)n1 as the molecule, how does the INHIBITION read?
A: Its INHIBITION is 11.9%.

Q: COc1ccc(C[C@H]2CN(C(=O)c3ccc(C)nc3)CC[C@@H]2OC)cc1 was tested. Which INHIBITION did it give?
A: The INHIBITION was -12.2%.

Q: Which INHIBITION does the source give for O=C(CCn1c(=O)oc2ccccc21)NCC(O)c1ccc(Cl)cc1 (stereo unspecified) here?
A: Its INHIBITION is 18.2%.

Q: How did the INHIBITION turn out when O=C(CCn1cccn1)N1CC[C@@H](c2ccc3ccccc3c2)[C@H](O)C1 was run?
A: The INHIBITION was -28.9%.

Q: How did the INHIBITION turn out when Cc1nc(CN2CCC3(CCN(Cc4nccn4C)CC3)C2=O)cs1 was run?
A: The INHIBITION was -11.2%.

Q: With CC(=O)N1CCC(NC(=O)c2cc(Cl)ccc2-n2cnnn2)CC1 as the molecule, how does the INHIBITION read?
A: The INHIBITION was 37.7%.

Q: How did the INHIBITION turn out when Cn1nccc1-c1ncc2c(c1C(=O)O)CCN(Cc1ccncc1)C2 was run?
A: Its INHIBITION is 20.1%.

Q: How did the INHIBITION turn out when CC(C)n1ncc2c1NC(=O)CSC2C(F)(F)F (stereo unspecified) was run?
A: The INHIBITION was -38%.

Q: Which INHIBITION does the source give for Cc1cnn(CCNCc2ccccc2F)c1 here?
A: Its INHIBITION is -14.6%.

Q: With COCCCN(CCOC)C(=O)Nc1ccccc1-n1cccn1 as the molecule, how does the INHIBITION read?
A: Its INHIBITION is 32.2%.

Q: CCc1nc(NCCCn2cccn2)c2c(n1)c(C)nn2CC was tested. Which INHIBITION did it give?
A: Its INHIBITION is 64%.

Q: How did the INHIBITION turn out when O=C(c1ccc(F)c(F)c1)N1CCC(Cn2cc(CO)nn2)CC1 was run?
A: Its INHIBITION is 33.4%.

Q: Cc1ccc(CN(CCCN2CCOCC2)Cc2cnn(C)c2)o1 was tested. Which INHIBITION did it give?
A: The INHIBITION was 30.15%.

Q: With Cc1c(C2N3CC4(C(C)C)CN2CC(C(C)C)(C3)C4=O)[nH]c(=O)[nH]c1=O (stereo unspecified) as the molecule, how does the INHIBITION read?
A: The INHIBITION was 54.3%.

Q: Cn1cnnc1-c1ccnc(NCc2ccc3c(c2)OCCO3)c1 was tested. Which INHIBITION did it give?
A: Its INHIBITION is 42.3%.
